# Laboratory results: PubChem BioAssay (EPA / NIEHS)
# Active and inactive are the calls of the source. Rule for the calls: active = hit-call score of the fitted dose curve at least 0.9, where 1 is the maximum; inactive = score below 0.9.
# Legend:
# Settings in all cases: mRNA level, 48 h; actives raise or lower the signal
# [1] = read-out: Heat shock 70 kDa protein 1 (HSPA1A), gene 3303; test: LTEA_HepaRG_HSPA1A: Life Technologies and Expression Analysis (LTEA) Assay for Heat shock 70 kDa protein 1 (HSPA1A) using HepaRG (AID 2283502)
# Outline: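 HSPA1A expression measured by qRT-PCR with ACTB/GAPDH/POLR2A normalization; curves fitted in both directions relative to DMSO vehicle. Exposure: 48 h in HepaRG cells, duplicate 8-point half-log series from 100 uM, 0.5% DMSO, serum-free induction medium.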
# [2] = read-out: 3-Hydroxy-3-Methylglutaryl-CoA Synthase 2 (HMGCS2), HMGCS2 (gene 3158); test: LTEA_HepaRG_HMGCS2: Life Technologies and Expression Analysis (LTEA) Assay for 3-Hydroxy-3-Methylglutaryl-CoA Synthase 2 (HMGCS2) using HepaRG (AID 2283504)
# Outline: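 This steatosis marker was read as HMGCS2 mRNA change in HepaRG cells treated 48 h with up to 100 uM chemical. Normalisation used housekeeping genes; activity in either direction was fitted relative to 0.5% DMSO vehicle.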
# HGF (gene 3082) = test: LTEA_HepaRG_HGF: Life Technologies and Expression Analysis (LTEA) Assay for Hepatocyte Growth Facto (HGF) using HepaRG (AID 2283505)
# Outline: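 Using HepaRG monolayers kept in 0.5% DMSO, chemicals were tested in duplicate over eight half-log concentrations from 100 uM for 48 h. Endpoint: HGF mRNA change relative to DMSO, normalized to ACTB/GAPDH/POLR2A.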
# [3] = read-out: Insulin Like Growth Factor 1 (IGF1), IGF1 (gene 3479); test: LTEA_HepaRG_IGF1: Life Technologies and Expression Analysis (LTEA) Assay for Insulin Like Growth Factor 1 (IGF1) using HepaRG (AID 2283506)
# Outline: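 Expression measured by TaqMan qRT-PCR on a Fluidigm array, with three housekeeping genes for normalisation, after 48 h treatment of HepaRG cells. Top concentration 100 uM with half-log steps, 0.5% DMSO vehicle, bidirectional fit.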
# [4] = read-out: Intercellular Adhesion Molecule 1 (ICAM1), ICAM1 (gene 3383); test: LTEA_HepaRG_ICAM1: Life Technologies and Expression Analysis (LTEA) Assay for Intercellular Adhesion Molecule 1 (ICAM1) using HepaRG (AID 2283507)
# Outline: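 Using the human liver line HepaRG, compounds are tested in duplicate over 48 h at concentrations up to 100 uM. Expression is determined by TaqMan qRT-PCR, normalized to endogenous controls, and analysed relative to 0.5% DMSO vehicle.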
# [5] = read-out: Insulin-like growth factor-binding protein 1 (IGFBP1), IGFBP1 (gene 3484); test: LTEA_HepaRG_IGFBP1: Life Technologies and Expression Analysis (LTEA) Assay for Insulin-like growth factor-binding protein 1 (IGFBP1) using HepaRG (AID 2283508)
# Outline: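 HepaRG, 48 h, 8 conc. (max 100 uM, half-log), duplicates, 0.5% DMSO. Readout: TaqMan qRT-PCR, ACTB/GAPDH/POLR2A normalisation. Fit: bidirectional vs DMSO.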
# [6] = read-out: Interleukin 6 (IL6), IL6 (gene 3569); test: LTEA_HepaRG_IL6: Life Technologies and Expression Analysis (LTEA) Assay for Interleukin 6 (IL6) using HepaRG (AID 2283509)
# Outline: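 Transcript levels, normalized to three housekeeping genes, were quantified by qRT-PCR after 48 h chemical treatment of HepaRG cells. Eight-point half-log series from 100 uM in 0.5% DMSO, duplicates. Fitted both directions against DMSO baseline.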
# [7] = read-out: Interleukin 6 Receptor (IL6R), IL6R (gene 3570); test: LTEA_HepaRG_IL6R: Life Technologies and Expression Analysis (LTEA) Assay for Interleukin 6 Receptor (IL6R) using HepaRG (AID 2283510);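 for AC50: TaqMan qRT-PCR signal normalized to ACTB GAPDH and POLR2A housekeeping genes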
# Outline: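 IL6R transcript level by qRT-PCR after 48 h chemical exposure (8-point, half-log, max 100 uM, 0.5% DMSO vehicle) of HepaRG cells in serum-free induction medium. Normalized to three housekeeping genes; curves fitted in both directions relative to DMSO.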
# [8] = read-out: Potassium channel subfamily K member 1 (KCNK1), KCNK1 (gene 3775); test: LTEA_HepaRG_KCNK1: Life Technologies and Expression Analysis (LTEA) Assay for Potassium channel subfamily K member 1 (KCNK1) using HepaRG (AID 2283511)
# Outline: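 KCNK1 transcript measured by TaqMan qRT-PCR against three housekeeping genes, after HepaRG cells were treated 48 h with eight half-log concentrations (top 100 uM, 0.5% DMSO). Curves fitted bidirectionally relative to vehicle.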
# [9] = read-out: Lipase C (LIPC), LIPC (gene 3990); test: LTEA_HepaRG_LIPC: Life Technologies and Expression Analysis (LTEA) Assay for Lipase C (LIPC) using HepaRG (AID 2283514)
# Outline: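 LIPC expression was quantified by qRT-PCR against three housekeeping genes (ACTB, GAPDH, POLR2A). Differentiated human HepaRG cells received eight half-log doses (top 100 uM, 0.5% DMSO) in duplicate for 48 h; fitting bidirectional relative to DMSO.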
# [10] = read-out: Lipoprotein lipase (LPL), LPL (gene 4023); test: LTEA_HepaRG_LPL: Life Technologies and Expression Analysis (LTEA) Assay for Lipoprotein lipase (LPL) using HepaRG (AID 2283515)
# Outline: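 LPL transcript levels quantified by TaqMan qRT-PCR against three housekeeping genes after 48 h chemical treatment of HepaRG cells. Eight-point half-log series from 100 uM in 0.5% DMSO, tested in duplicate; bidirectional fitting versus vehicle.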
# [11] = read-out: matrix metalloproteinase-10 (MMP10), MMP10 (gene 4319); test: LTEA_HepaRG_MMP10: Life Technologies and Expression Analysis (LTEA) Assay for matrix metalloproteinase-10 (MMP10) using HepaRG (AID 2283517)
# Outline: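 Expression measured by TaqMan qRT-PCR with ACTB/GAPDH/POLR2A normalisation after 48 h chemical exposure of HepaRG cells. Eight half-log concentrations, top 100 uM, 0.5% DMSO vehicle, duplicates; gain or loss fitted against vehicle.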
# MYC, MYC (gene 4609) = test: LTEA_HepaRG_MYC: Life Technologies and Expression Analysis (LTEA) Assay for MYC using HepaRG (AID 2283518)
# Outline: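 Expression changes were scored by TaqMan qRT-PCR with ACTB, GAPDH and POLR2A normalization. Cultures in serum-free induction medium received duplicate 8-point concentration series, highest 100 uM, for 48 h; DMSO (0.5%) served as baseline.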
# [12] = read-out: matrix metalloproteinase-3 (MMP3), MMP3 (gene 4314); test: LTEA_HepaRG_MMP3: Life Technologies and Expression Analysis (LTEA) Assay for matrix metalloproteinase-3 (MMP3) using HepaRG (AID 2283519)
# Outline: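 Fluidigm-based TaqMan qRT-PCR, normalized to ACTB, GAPDH and POLR2A and fitted bidirectionally versus 0.5% DMSO, measured transcript levels. Treatment: duplicate 48 h exposures of HepaRG cells, ~100,000/well, to eight half-log concentrations topping at 100 uM.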
# [13] = read-out: Paternally Expressed 10 (PEG10), PEG10 (gene 23089); test: LTEA_HepaRG_PEG10: Life Technologies and Expression Analysis (LTEA) Assay for Paternally Expressed 10 (PEG10) using HepaRG (AID 2283520);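 for AC50: PEG10 transcript by qRT-PCR normalised to ACTB GAPDH and POLR2A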
# Outline: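 PEG10 transcript measured by Fluidigm qRT-PCR, normalized to three housekeeping genes, in HepaRG cells treated 48 h (highest 100 uM, half-log steps, 0.5% DMSO vehicle). Cells plated 48 h before switching to serum-free induction medium.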
# [14] = read-out: Nuclear factor NF-kappa-B p105 subunit (Homo sapiens) (UniProt P19838); test: LTEA_HepaRG_NFKB1: Life Technologies and Expression Analysis (LTEA) Assay for Nuclear Factor Kappa B Subunit 1 (NFKB1) using HepaRG (AID 2283521);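 note: TaqMan qRT-PCR transcript normalised to ACTB GAPDH and POLR2A housekeeping genes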
# Outline: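 Differentiated human HepaRG cells were exposed for 48 h in serum-free induction medium to eight concentrations (top 100 uM, half-log steps, 0.5% DMSO), in duplicate. NFKB1 mRNA was measured by TaqMan qRT-PCR, normalized to ACTB/GAPDH/POLR2A, and fitted bidirectionally against DMSO.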
# [15] = read-out: MicroRNA 122 (MIR122), gene 406906; test: LTEA_HepaRG_MIR122: Life Technologies and Expression Analysis (LTEA) Assay for MicroRNA 122 (MIR122) using HepaRG (AID 2283516); note: the transcript read is the microRNA miR-122
# Outline: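 Expression measured by microfluidic qRT-PCR with three housekeeping genes for normalisation, after 48 h treatment of HepaRG cultures. Eight concentrations (top 100 uM, half-log steps, 0.5% DMSO vehicle) in duplicate; gain or loss fitted relative to vehicle.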
# [16] = read-out: Hypoxia-inducible factor 1-alpha (Homo sapiens) (UniProt Q16665); test: LTEA_HepaRG_HIF1A: Life Technologies and Expression Analysis (LTEA) Assay for Hypoxia-inducible factor 1 (HIF1A) Trancription factor using HepaRG (AID 2283503)
# Outline: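 HIF1A transcript level read by qRT-PCR (ACTB, GAPDH, POLR2A normalization) after 48 h chemical exposure of HepaRG cultures. Eight half-log concentrations, top 100 uM, 0.5% DMSO vehicle, duplicates; bidirectional curve fit against DMSO baseline.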
# [17] = read-out: Keratin 19 (KRT19), KRT19 (gene 3880); test: LTEA_HepaRG_KRT19: Life Technologies and Expression Analysis (LTEA) Assay for Keratin 19 (KRT19) using HepaRG (AID 2283512)
# Outline: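 Readout is qRT-PCR of KRT19 mRNA, normalized to ACTB, GAPDH and POLR2A, from HepaRG cells treated 48 h with eight-point half-log dilutions topping at 100 uM. Activity in either direction is scored relative to 0.5% DMSO vehicle.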
# [18] = read-out: JUN Transcription Factor, JUN (gene 3725); test: LTEA_HepaRG_JUN: Life Technologies and Expression Analysis (LTEA) Assay for JUN Transcription Factor using HepaRG (AID 2283513)
# Outline: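 mRNA measured by TaqMan qRT-PCR after 48 h chemical exposure of HepaRG cultures; normalization to three housekeeping genes. Duplicate eight-point half-log curves from 100 uM in 0.5% DMSO; gain or loss fitted against DMSO baseline.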
# Sequence of Nuclear factor NF-kappa-B p105 subunit (Homo sapiens) (P19838 whole entry, looked up): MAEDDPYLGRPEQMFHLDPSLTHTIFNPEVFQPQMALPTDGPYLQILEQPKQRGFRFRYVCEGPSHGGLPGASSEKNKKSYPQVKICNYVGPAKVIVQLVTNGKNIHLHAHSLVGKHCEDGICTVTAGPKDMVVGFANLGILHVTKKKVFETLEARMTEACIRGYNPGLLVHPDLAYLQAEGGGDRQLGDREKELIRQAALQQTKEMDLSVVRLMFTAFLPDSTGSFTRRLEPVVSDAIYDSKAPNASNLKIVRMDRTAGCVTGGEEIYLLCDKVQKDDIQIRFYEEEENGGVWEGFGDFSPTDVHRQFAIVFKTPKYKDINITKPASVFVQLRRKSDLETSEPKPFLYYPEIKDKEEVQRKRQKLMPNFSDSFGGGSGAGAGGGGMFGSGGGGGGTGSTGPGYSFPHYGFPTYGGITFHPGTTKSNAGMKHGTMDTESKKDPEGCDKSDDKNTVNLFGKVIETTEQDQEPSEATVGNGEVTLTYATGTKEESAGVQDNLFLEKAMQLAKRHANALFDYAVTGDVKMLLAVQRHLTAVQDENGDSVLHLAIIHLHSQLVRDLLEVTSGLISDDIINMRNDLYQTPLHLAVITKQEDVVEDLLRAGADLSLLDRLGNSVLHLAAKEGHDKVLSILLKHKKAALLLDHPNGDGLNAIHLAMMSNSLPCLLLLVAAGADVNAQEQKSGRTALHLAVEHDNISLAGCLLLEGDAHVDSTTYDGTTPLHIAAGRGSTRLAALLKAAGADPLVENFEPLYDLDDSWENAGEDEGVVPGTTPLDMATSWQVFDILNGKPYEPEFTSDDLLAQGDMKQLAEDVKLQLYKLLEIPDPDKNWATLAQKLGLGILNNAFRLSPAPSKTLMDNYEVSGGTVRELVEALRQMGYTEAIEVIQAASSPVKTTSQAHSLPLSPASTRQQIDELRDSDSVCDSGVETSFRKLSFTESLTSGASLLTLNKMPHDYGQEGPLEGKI
# Sequence of Hypoxia-inducible factor 1-alpha (Homo sapiens) (Q16665 whole entry, looked up): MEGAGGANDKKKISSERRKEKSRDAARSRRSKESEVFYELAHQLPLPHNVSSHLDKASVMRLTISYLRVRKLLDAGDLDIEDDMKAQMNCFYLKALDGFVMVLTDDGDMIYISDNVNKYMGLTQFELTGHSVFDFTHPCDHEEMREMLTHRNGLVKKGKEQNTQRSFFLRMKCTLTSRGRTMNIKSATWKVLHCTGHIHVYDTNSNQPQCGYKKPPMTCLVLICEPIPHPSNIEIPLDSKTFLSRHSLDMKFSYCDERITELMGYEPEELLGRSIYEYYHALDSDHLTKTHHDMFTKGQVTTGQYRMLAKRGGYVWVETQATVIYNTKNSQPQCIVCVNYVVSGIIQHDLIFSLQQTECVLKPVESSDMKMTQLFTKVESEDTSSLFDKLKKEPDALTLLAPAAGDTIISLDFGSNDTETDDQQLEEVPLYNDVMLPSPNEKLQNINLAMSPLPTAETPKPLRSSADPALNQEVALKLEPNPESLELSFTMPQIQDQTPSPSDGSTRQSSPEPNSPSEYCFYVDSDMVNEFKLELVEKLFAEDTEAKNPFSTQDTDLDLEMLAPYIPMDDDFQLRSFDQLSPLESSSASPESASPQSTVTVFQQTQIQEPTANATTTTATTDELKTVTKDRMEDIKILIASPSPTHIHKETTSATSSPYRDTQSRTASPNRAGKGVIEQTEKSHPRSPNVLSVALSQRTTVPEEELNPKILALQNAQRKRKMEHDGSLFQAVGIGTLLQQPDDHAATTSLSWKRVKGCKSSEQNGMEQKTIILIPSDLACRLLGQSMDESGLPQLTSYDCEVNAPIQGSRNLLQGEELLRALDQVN
structure (smiles),measurement,setting,value
Cc1cc(N=Nc2ccccc2C)ccc1N,AC50,[1],3.55 µM (active)
same,AC50,[2],12.8 µM (active)
same,outcome,HGF (gene 3082),inactive
same,AC50,[3],4.25 µM (active)
same,outcome,[4],inactive
same,AC50,[5],9.92 µM (active)
same,outcome,[6],inactive
same,AC50,[7],2.45 µM (active)
same,outcome,[8],inactive
same,AC50,[9],3.22 µM (active)
same,AC50,[10],4.4 µM (active)
same,outcome,[11],inactive
same,AC50,"MYC, MYC (gene 4609)",5.49 µM (active)
same,AC50,[12],12.2 µM (active)
same,AC50,[13],4.04 µM (active)
same,outcome,[14],inactive
c1ccc2c(c1)-c1cccc3cccc-2c13,outcome,[1],inactive
same,outcome,[2],inactive
same,outcome,HGF (gene 3082),inactive
same,outcome,[3],inactive
same,outcome,[4],inactive
same,outcome,[5],inactive
same,outcome,[6],inactive
same,outcome,[7],inactive
same,outcome,[8],inactive
same,outcome,[9],inactive
same,outcome,[10],inactive
same,outcome,[15],inactive
same,outcome,[11],inactive
same,outcome,"MYC, MYC (gene 4609)",inactive
same,outcome,[12],inactive
same,AC50,[13],50 µM (active)
same,outcome,[14],inactive
CNC(=O)Oc1cccc2c1OC(C)(C)C2,outcome,[16],inactive
same,AC50,[2],38.8 µM (active)
same,outcome,HGF (gene 3082),inactive
same,outcome,[3],inactive
same,outcome,[4],inactive
same,outcome,[5],inactive
same,outcome,[6],inactive
same,outcome,[7],inactive
same,outcome,[8],inactive
same,outcome,[17],inactive
same,outcome,[18],inactive
same,outcome,[9],inactive
same,outcome,[10],inactive
same,outcome,[15],inactive
same,outcome,[11],inactive
same,outcome,"MYC, MYC (gene 4609)",inactive
same,outcome,[12],inactive
same,outcome,[13],inactive
CC(C)(C)C(O)(CCc1ccc(Cl)cc1)Cn1cncn1 (centres undefined),outcome,[16],inactive
same,AC50,[2],72.3 µM (active)
same,AC50,HGF (gene 3082),79.1 µM (active)
same,AC50,[3],50 µM (active)
same,AC50,[4],50 µM (active)
same,AC50,[5],50 µM (active)
same,outcome,[6],inactive
same,outcome,[7],inactive
same,outcome,[8],inactive
same,outcome,[18],inactive
same,AC50,[9],71.8 µM (active)
same,AC50,[10],74.4 µM (active)
same,AC50,[15],78.1 µM (active)
same,outcome,[11],inactive
same,AC50,"MYC, MYC (gene 4609)",50 µM (active)
same,outcome,[12],inactive
same,outcome,[13],inactive
same,outcome,[14],inactive
